# Hit rate of the full screen: of about 66,000 compounds, about 960 (1.5%) showed an effect of 50% or more. The sample as a whole holds a higher share of strong results than the screen did.
# Test system: Trypanosoma brucei
# Test: Trypanosoma brucei 72 hour study
# Type: functional, organism-based
# Design: scale not given: in the data most compounds retested in dose-response had high values
SMILES,"Percent Effect (30.3 µM, […]) [%]","Percent Effect (30 µM, 30.03 µM) [%]"
COCCC(=O)N[C@H]1CC[C@H](Nc2nccc(-c3ccncc3)n2)C1,–,-1.414
Cc1cnc(CN(Cc2ccc(Cl)s2)C2CCN(C)C2)o1 (stereo unspecified),–,-5.686
Cn1cc(C(=O)N2C[C@H]3C[C@H](Oc4ccccc4)C[C@H]3C2)cn1,8.793,–
CN1CCN(C(=O)C2CCN(c3cccnn3)C2)CC1 (stereo unspecified),1.766,–
COC(=O)CN1CC(c2nc(Cc3ccccc3)no2)C1.O=C(O)C(=O)O,–,101
COCC(O)CN(C)c1cc(C(F)(F)F)nc(-c2cccnc2)n1 (stereo unspecified),–,57.96
O=C(Cc1cccc(F)c1F)NC1COc2ccccc2C1=O (stereo unspecified),-49.3,–
COc1cc(C(=O)N2CCCC(c3cc(C)[nH]n3)C2)cc(OC)c1C (stereo unspecified),-7.766,–
CNC(=O)COC1COC2(CCN(Cc3cccnc3OC)CC2)C1.O=C(O)C(F)(F)F (stereo unspecified),-30.72,–
CCC1c2ccc(C)n2CCN1C(=O)Cn1cnc2sc(C)cc2c1=O (stereo unspecified),55.61,–
Cc1ccc(CN2CC3(CCN(C(=O)c4cscn4)C3)C2)o1.O=C(O)C(F)(F)F,–,-9.237
COc1cc(CCC(=O)N2CCC(c3cc4ncccc4[nH]3)CC2)on1,13.01,–
COCC1CC2(CCN(Cc3cccc(C#N)c3)CC2)CN1C(C)C.O=C(O)C(F)(F)F.O=C(O)C(F)(F)F (stereo unspecified),–,-12.65
CCCNC(=O)c1nn(CC)cc1NC(=O)c1c(C)nn(C)c1C,45.33,–
Fc1cccc(N2CCCC3(CN(Cc4ccco4)CCO3)C2)c1.O=C(O)C(F)(F)F.O=C(O)C(F)(F)F (stereo unspecified),99.09,–
CC(=O)N1CCC(NC(=O)Cc2csc(C(C)(C)C)n2)CC1,-5.92,–
Cl.O[C@@H]1CN(Cc2ccc(F)cc2)CC[C@H]1NCc1ccccn1,5.839,–
CC1(C)CC(N(Cc2ccccc2)Cc2c[nH]cn2)CC(C)(C)N1.O=C(O)CC(O)(CC(=O)O)C(=O)O,9.903,–
CN(C)c1ccc(C(CNS(=O)(=O)c2cccs2)N2CCCC2)cc1 (stereo unspecified),–,-11.49
COc1cccc(CN2CCCCCC2c2cccc(C)c2)c1O (stereo unspecified),–,-7.245
O=C(O)C(F)(F)F.c1cnc(N2CCC3(CC2)CN(CC2CC2)c2ccccc23)nc1,99.63,–

SMILES,"Percent Effect (30.3 µM, […]) [%]","Percent Effect (30 µM, 30.03 µM) [%]"
O=C(O)C(F)(F)F.O=C([C@@H]1CC[C@@H]2[C@@H](CCN2c2ccncn2)O1)N1CCCCO1,-55.7,–
CCCNC(=O)c1nn(CC)cc1NC(=O)c1cn(C)nc1C,26.24,–
COc1ccnc(NC(=O)c2cscn2)c1,–,7.926
Cc1cc(C(=O)NCc2cc(C)oc2C)no1,–,-30.84
Cc1ccsc1CN1CCC(n2cc(C(O)c3ccccc3)nn2)CC1 (stereo unspecified),-15.95,–
COc1cc(N2CCC3(CCN(Cc4cccnc4)C3=O)C2)ncn1 (stereo unspecified),-84.3,–
C/N=C1/c2cc3cc(OC)ccc3n2CCN1Cc1ccccc1.Cl,–,62.06
O=C(O)C(F)(F)F.O=C(c1cscn1)N1CCc2c(COCC3CC3)cncc2C1,-26.29,–
Cc1nc(C2(O)CCCNCC2)sc1CCOc1ccccc1.Cl (stereo unspecified),41.97,–
CC(C)CN(Cc1nc2c(cnn2C)c(=O)[nH]1)CC(C)C,3.745,–
O=C(O)c1cc(/C=C/c2ccc3ccccc3c2)ncn1,–,17.56
Cn1ncc2c1CCCC2NCc1cccnc1 (stereo unspecified),–,-8.249
O=C(COc1ccccc1F)N1CCCCC1c1ccn2ccnc2n1 (stereo unspecified),-11.94,–
CC1(C)CNC(=O)c2nc(-c3n[nH]c(=O)[nH]3)[nH]c2C1,–,-63.36
O=C(NCC1OCCc2cn(CC3CC3)nc21)c1ccsc1 (stereo unspecified),–,104.3
O=C(NC1CC1)C1=CC2(CCN(CCO)CC2)c2ccccc21.O=C(O)C(F)(F)F,-19.93,–
Cc1ccc(CN(C)C(=O)c2cnsn2)cc1,–,-21.68
Cc1cc(NC(=O)N2CCOC(C(N)=O)C2)ccc1Br (stereo unspecified),–,-3.776
CCN(CC)S(=O)(=O)c1ccc(CNC(=O)c2cc(C)on2)cc1,58.42,–
CC(C)c1ncc2c(n1)CN(Cc1cccc3c1OCCO3)CC2,–,65.77
O=C(O)c1ccccc1-c1c(-c2ccccc2)ncn1C[C@H]1CCCN1,–,7.799

SMILES,"Percent Effect (30.3 µM, […]) [%]","Percent Effect (30 µM, 30.03 µM) [%]"
COCc1nc(N(C)C)ncc1C(=O)NC(C)c1ccccc1 (stereo unspecified),-21.32,–
CC(C)NC(=O)c1cc2c(c3ccccc3n2C)n1C(=O)N(C)C,–,61.67
CCSc1cncc(N2CCC(C(=O)Nc3ccccn3)CC2)n1,12.36,–
CC1(C)CN(C(CNC2=NCCN2)c2ccc(Cl)cc2)CCO1.I (stereo unspecified),–,11.29
CCc1ncc(CN2CCOC(Cc3cccc(F)c3)C2)cn1 (stereo unspecified),-57.81,–
c1nc(N2CCCC(Cn3cncn3)C2)c2sccc2n1 (stereo unspecified),1.361,–
C1CC(N2Cc3nnn(CC4CC4)c3C(COCC3CC3)C2)C1.O=C(O)C(F)(F)F (stereo unspecified),-49.13,–
Cc1cc(C)c(-n2cccn2)c(CN2CCOCC(CN(C)C)C2)c1 (stereo unspecified),-14.72,–
O=C1NCC2(CCCN(Cc3ccc(Cl)s3)C2)Oc2ccccc21 (stereo unspecified),–,12.52
COc1cc2c(cc1CNC(Cc1cccs1)c1nccs1)OCO2.Cl (stereo unspecified),-17.08,–
Br.Cc1ccc(C(=O)CN(C2=NCCCCC2)c2ccccc2)cc1,–,-7.636
O=C(O)c1cc(-c2ccoc2)cc(S(=O)(=O)NC2CC2)c1,–,27.37
Cc1ccccc1CNC(=O)Cn1ncc2c1c(C)nn2C,-7.192,–
O=C(NCCc1ccn(-c2ccc(F)cc2)n1)C1CCCOC1 (stereo unspecified),101.3,–
CCNC(=O)NC[C@H]1COCc2nc3cc(C)ccc3n21,32.27,–
Cc1nc(CN2CCCC(N(C)CC3CCCC3)C2)no1 (stereo unspecified),-21.28,–
CNC(=O)[C@@H]1C[C@H]2CN(Cc3ccc(C)s3)C[C@H]2N1C(C)=O.O=C(O)C(F)(F)F.O=C(O)C(F)(F)F,-19.68,–
O=C(O)C(F)(F)F.O=C(O)C(F)(F)F.O=C1COC2(CCN(Cc3cccs3)CC2)CN1c1cccnc1,–,-14.7
NC[C@H]1CC[C@H](C(NC(=O)CC2CCCC2)c2ccccn2)CC1 (stereo partly specified),-41.17,–

# Source: ChEMBL document CHEMBL3988442, “University of Dundee, Small-Polar-MMV Screening Library” (2021)
